In the library only some 1.6% were active in any assay of this set; here they are far more common.
KCNQ2 enhance: enhances the rat KCNQ2 potassium channel; actives 0.54% (n = 310,000); O88943; B-score at 10 µM; CHO-K1 KCNQ2, FluxOR thallium flux fluorescence; hits give high values;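 active = fluorescence ratio B-score at least 3 SD of library B-scores, with initial fluorescence B-score within 3 of them, cut at about 5.3 in these data; same plate scores as AID 2156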;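 note: B-score of peak minus minimum over baseline fluorescence ratio after K+ and Tl+ stimulus; positive B-score means potentiation of KCNQ2 with more thallium influx and brighter signal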
Target sequence (O88943 whole entry, looked up): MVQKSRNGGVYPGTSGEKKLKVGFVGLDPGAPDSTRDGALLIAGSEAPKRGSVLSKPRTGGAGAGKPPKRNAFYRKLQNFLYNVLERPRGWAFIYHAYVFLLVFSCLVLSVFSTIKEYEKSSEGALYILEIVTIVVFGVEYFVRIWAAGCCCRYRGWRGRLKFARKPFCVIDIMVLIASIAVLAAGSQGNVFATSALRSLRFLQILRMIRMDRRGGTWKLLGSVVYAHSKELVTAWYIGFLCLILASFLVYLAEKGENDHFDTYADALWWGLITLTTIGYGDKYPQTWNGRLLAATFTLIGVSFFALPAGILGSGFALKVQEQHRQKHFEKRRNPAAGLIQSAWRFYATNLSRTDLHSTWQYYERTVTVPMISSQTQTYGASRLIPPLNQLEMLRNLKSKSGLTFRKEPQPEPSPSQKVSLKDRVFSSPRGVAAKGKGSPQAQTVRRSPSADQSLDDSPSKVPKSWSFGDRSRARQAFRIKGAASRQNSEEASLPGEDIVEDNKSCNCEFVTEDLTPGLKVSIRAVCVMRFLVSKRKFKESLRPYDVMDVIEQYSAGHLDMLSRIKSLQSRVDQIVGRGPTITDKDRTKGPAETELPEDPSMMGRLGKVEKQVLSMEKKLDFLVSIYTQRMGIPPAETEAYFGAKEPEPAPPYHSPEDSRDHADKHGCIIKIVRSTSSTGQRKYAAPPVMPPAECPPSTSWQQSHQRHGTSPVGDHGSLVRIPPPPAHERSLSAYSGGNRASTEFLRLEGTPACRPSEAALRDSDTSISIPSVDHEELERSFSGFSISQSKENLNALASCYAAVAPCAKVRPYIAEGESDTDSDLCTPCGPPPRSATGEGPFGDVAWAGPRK
KCNQ2 inh: inhibitors of rat KCNQ2 potassium channel; AID 2156; O88943; CHO-K1 KCNQ2, FluxOR thallium flux, 20 min; hits give low values; B-score at 10 µM; actives 1.1% (n = 310,000);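 active = fluorescence ratio B-score at most minus 3 library SDs, with starting brightness B-score within 2 library SDs, cut at about -5.5 in these data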
Starred values were filed as active, the others as inactive.

CCCC[C@H](CN[C@@H](CNC)[C@H](C)CC)NCCC12CCC(CC1)C2 was read as KCNQ2 inh inactive.
`CCOC(=O)c1c(-c2ccc(Cl)cc2)csc1NC(=O)CNCc1ccco1` gave KCNQ2 inh inactive.
`Cc1cc(/C=N/n2cnnc2)c(C)n1-c1ccc(OCc2ccc(F)cc2)cc1` gave KCNQ2 enhance -6.2 and KCNQ2 inh -6.2*.
Cc1cccc(/C=N/NC(=O)c2cc(Br)ccc2OCc2ccccc2)n1 was read as KCNQ2 enhance -5.9 and KCNQ2 inh -5.9*.
Screening CC(C)(C)c1ccc(CSc2nnc(-c3ccccn3)n2Cc2ccco2)cc1 returned KCNQ2 enhance -5.6 and KCNQ2 inh -5.6*.
CCCN(CCC)CC(C)(C)NS(=O)(=O)c1ccc(Cl)cc1 was read as KCNQ2 inh inactive.
CCc1nc2cccnc2n1-c1ccc(CC(=O)NCCOC)cc1 was read as KCNQ2 inh inactive.
For CN(CCC#N)C(=O)COC(=O)c1c2c(nc3ccccc13)/C(=C/c1ccco1)CC2 the results were KCNQ2 inh inactive.
For NC(=O)N/N=C/c1c(Sc2nnnn2-c2ccccc2)nc2ccccn2c1=O the results were KCNQ2 enhance 1.7 and KCNQ2 inh inactive.
`COc1ccc2oc(C(=O)N(C)Cc3ccc4c(c3)OCCO4)c(C)c2c1` gave KCNQ2 enhance -6.7 and KCNQ2 inh -6.7*.
For COc1ccc(CNCc2c(F)cccc2F)cc1OC the results were KCNQ2 enhance 0.22 and KCNQ2 inh inactive.
Screening Oc1ccccc1CN1CCC(C(O)(c2ccccc2)c2ccccc2)CC1 returned KCNQ2 inh inactive.
For COCCN1CC(C(=O)NCCc2nc(C)c(C)s2)CCC1=O (stereo not given) the results were KCNQ2 inh inactive.
Screening CCCOc1ccc(N2CC(C(=O)NCCc3ccc(OC)c(OC)c3)CC2=O)cc1 (stereo not given) returned KCNQ2 inh inactive.
Screening CCS(=O)(=O)N1CCC(C(=O)N2CCN(Cc3ccccc3)CC2)CC1 returned KCNQ2 inh inactive.
`CC(NC(=O)CCc1ccccc1)c1cc2c(cc1Cl)OCCO2` (stereo not given) gave KCNQ2 inh inactive.
C=C(C)CNC(=O)CCc1nnc(Cc2cccc(C(F)(F)F)c2)o1 was read as KCNQ2 inh inactive.
For CCc1nc(-n2[nH]c(=O)c3ccccc3c2=O)c2c3c(sc2n1)CCCC3 the results were KCNQ2 inh inactive.
`COc1ccc(N(CC(=O)NCc2ccccc2)C(=O)Cn2nnc(-c3ccccc3F)n2)cc1OC` gave KCNQ2 enhance 0.05 and KCNQ2 inh inactive.
Screening CCSc1nnc(C)c(=O)n1COC(=O)c1ccc(S(=O)(=O)N2CCCC2)cc1 returned KCNQ2 inh inactive.
For COC(=O)c1cn(NC(=O)Cc2ccc(OC)c(OC)c2)c(=O)c2ccccc12 the results were KCNQ2 inh inactive.
For C/C(=N\Nc1ccc(S(=O)(=O)N2CCOCC2)cc1[N+](=O)[O-])C(C)C the results were KCNQ2 enhance 0.7 and KCNQ2 inh inactive.
For C=C(C)COc1ccc(-c2ncncc2Oc2ccc(OC)cc2)c(O)c1 the results were KCNQ2 enhance -5.8 and KCNQ2 inh -5.8*.
`O=C(Nc1ncccc1Cl)c1cc2ccccc2o1` gave KCNQ2 inh inactive.
COc1ccc(-n2nc(C(=O)NCC(=O)N3CCN(c4ccccn4)CC3)c3ccccc3c2=O)cc1OC was read as KCNQ2 inh inactive.
`COc1ccc(C(C)(C)NC(=O)C2CCC(=O)N(C3CCCC3)C2)cc1OC` (stereo not given) gave KCNQ2 enhance 0.92 and KCNQ2 inh inactive.
Screening Cc1ccc(CNS(=O)(=O)c2c(C)[nH]c(C)c2C(=O)N2CCCCC2)cc1 returned KCNQ2 inh inactive.
COCc1cc(Sc2ccc(Br)cc2)nc(-c2ccccc2)n1 was read as KCNQ2 inh inactive.
Screening COc1cccc(-c2nn(-c3ccc(C)cc3)cc2C(=O)N2CCc3cc(OC)c(OC)cc3C2)c1 returned KCNQ2 enhance -6.2 and KCNQ2 inh -6.2*.
`Nc1ncnc2c1cnn2-c1ccccc1` gave KCNQ2 enhance 1.2 and KCNQ2 inh inactive.
For O=C1c2cccc3cccc(c23)C(=O)N1CCN1CCN(CC(O)COCc2ccc(Cl)cc2)CC1 (stereo not given) the results were KCNQ2 enhance -5.7 and KCNQ2 inh -5.7*.
`Cc1ccc(Cl)cc1N1CCN(S(=O)(=O)c2c(C)[nH]c(C)c2C(=O)N2CCCCC2)CC1` gave KCNQ2 enhance -7.2 and KCNQ2 inh -7.2*.
`Oc1c(Br)cc(/C=N/Nc2ccc(Cl)nn2)cc1Br` gave KCNQ2 enhance 2.6 and KCNQ2 inh inactive.
COc1cccc(-c2nn(-c3ccc(C)cc3)cc2C(=O)NCC(c2cccs2)N2CCOCC2)c1 (stereo not given) was read as KCNQ2 enhance -6.9 and KCNQ2 inh -6.9*.
`O=[N+]([O-])c1cc(O)c2ncccc2c1` gave KCNQ2 enhance 10* and KCNQ2 inh inactive.
Screening O=C(CN1C(=O)C2CCCCC2C1=O)Nc1nc2ccc(F)cc2s1 (stereo not given) returned KCNQ2 enhance -6.2 and KCNQ2 inh -6.2*.
For Cc1ccccc1N(CC(=O)NC1CCCCC1)C(=O)CCCC(=O)Nc1ccccn1 the results were KCNQ2 enhance 0.02 and KCNQ2 inh inactive.
CCOc1ccc(S(=O)(=O)NCCC(=O)OCC(=O)c2ccc(NC(C)=O)cc2)cc1 was read as KCNQ2 enhance 0.54 and KCNQ2 inh inactive.
CSCC[C@H](NC(=O)CC(C)(C)C)c1nc2ccccc2[nH]1 was read as KCNQ2 inh inactive.
Screening O=C1NCCCc2c1oc1ccc(O)cc21 returned KCNQ2 enhance 0.28 and KCNQ2 inh inactive.
`C/C(=C\C(=S)Nc1ccccc1)Nc1ccc2ccccc2c1` gave KCNQ2 enhance -6.3 and KCNQ2 inh -6.3*.
For Cn1cnnc1SCC(=O)Nc1ccc(F)cc1 the results were KCNQ2 inh inactive.
Cc1ccc2c(CN3C(=O)NC4(CCCCC4)C3=O)cc(=O)oc2c1C was read as KCNQ2 enhance -6.6 and KCNQ2 inh -6.6*.
`O=C(Cc1coc2cc3c(cc12)CCC3)NC1CCCCCCC1` gave KCNQ2 enhance 12* and KCNQ2 inh inactive.
Screening CC(C)CCNC(=O)COc1cccc2c1OC(C)(C)C2 returned KCNQ2 enhance 0.68 and KCNQ2 inh inactive.
Screening CCc1ccc(CNC(=O)C2CCCN(c3nn4c(=O)cc(C)nc4s3)C2)cc1 (stereo not given) returned KCNQ2 enhance 0.75 and KCNQ2 inh inactive.
COC(=O)C1=CN(c2ccc(OC)cc2)C=C(C(=O)OC)C1c1ccc([N+](=O)[O-])cc1 was read as KCNQ2 enhance -5.6 and KCNQ2 inh -5.6*.
Cc1nc(NC(=S)NC(=O)c2cccs2)ccc1Br was read as KCNQ2 enhance 9.4* and KCNQ2 inh inactive.
For NS(=O)(=O)c1ccc(CCNC(=O)C(=O)c2cn(CC(=O)N3CCCC3)c3ccccc23)cc1 the results were KCNQ2 inh inactive.
For CCN(CC(=O)NCc1ccc(F)cc1)C(=O)c1oc2ccccc2c1C the results were KCNQ2 inh inactive.

High-throughput results (PubChem)
